Data as given in PubChem BioAssay.
For part of these data: Measured potencies and affinities stand elsewhere. The source made the active and inactive calls.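 How the source made its calls, unless noted: active means calcium signal cut by more than 3 SD below the full-agonist control yet still positive, in both repeats and the earlier primary screen; inactive means the rest.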

Experiments:
[1] = test system: TRPC4 beta (transient receptor potential cation channel C4), mouse; assay: TRPC4 cation channel opening, retest – cell-based, Fluo4 calcium, HEK293 TRPC4beta/mu-opioid, duplicates, 10 µM, confirmation (AID 2426;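 active means fluorescence ratio normalized to control raised more than 50% in primary screen plus both repeat runs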); details: Fluo4 calcium fluorescence, at 10 µM; stronger effect = higher value
[2] = test system: transient receptor potential cation channel C4 beta (TRPC4), mouse; assay: TRPC4 cation channel opening, second retest – cell-based, second round, Fluo4, HEK293 TRPC4beta/mu-opioid, 1 µM, confirmation (AID 2461;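 active means primary screen active and over 50% activation in each of two duplicate runs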); details: Fluo4 calcium fluorescence, at 1 µM; stronger effect = higher value
[3] = test system: TRPC4 (transient receptor potential cation channel C4 beta), mouse; assay: potentiation of DAMGO EC20 TRPC4 response – cell-based, second round, Fluo-4, HEK293 TRPC4beta/mu-opioid, 1 µM, confirmation (AID 2554;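 active means primary screen hit whose fluorescence ratio, in both repeats, exceeds the weak agonist control mean by 3 SD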); details: DAMGO EC20, Fluo-4 calcium flux, at 1 µM; stronger effect = higher value
[4] = test system: TRPC4 beta (transient receptor potential cation channel C4), mouse; assay: potentiation of DAMGO EC20 TRPC4 response – cell-based, Fluo-4, HEK293 TRPC4beta/mu-opioid, confirmation (AID 2555;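 active means primary screen hit whose calcium fluorescence ratio, in both repeats, exceeds the weak agonist control mean by 3 SD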); details: DAMGO EC20, Fluo-4 calcium flux, at 10 µM; stronger effect = higher value
[5] = target: Short transient receptor potential channel 4 (Mus musculus) (UniProt Q9QUQ5); assay: blockers of DAMGO-evoked TRPC4 calcium flux – cell-based, Fluo4, HEK293 TRPC4beta/mu-opioid, confirmation (AID 2636); details: at 10 µM; stronger effect = higher value
[6] = target: Short transient receptor potential channel 4 (Mus musculus) (UniProt Q9QUQ5); assay: blockers of DAMGO-evoked TRPC4 calcium flux – cell-based, second round, Fluo4, HEK293 TRPC4beta/mu-opioid, 1 µM, confirmation (AID 2637;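 active means calcium signal ratio cut to more than 3 SD under the fully stimulated control mean yet still positive, in both repeats and the primary screen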;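 on inhibition: percent of integrated ratio relative to wells lacking test compound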); details: at 1 µM; stronger effect = higher value
[7] = target: Short transient receptor potential channel 4 (Mus musculus) (UniProt Q9QUQ5); assay: calcium entry via TRPC4 opening agents – cell-based, HEK293 TRPC4/mu-opioid, Fluo-4 calcium, dose response (AID 434937;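 active means primary screen activator hit with a dose response curve and TRPC4 channel activation at any tested dose; inactive means no activation, no dose response, or not a primary hit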)
[8] = target: Short transient receptor potential channel 4 (Mus musculus) (UniProt Q9QUQ5); assay: potentiation of DAMGO-evoked TRPC4 calcium signal – cell-based, HEK293 TRPC4/mu-opioid, Fluo-4 calcium, EC20 DAMGO, dose response (AID 434941;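 active means earlier screen potentiator hit that boosts the TRPC4 ion channel at some dose, with a dose response; inactive means no potentiation, no dose response, or not a prior hit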;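 further: calcium entry triggered by an EC20 dose of DAMGO at the co-expressed mu-opioid receptor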)
[9] = target: Short transient receptor potential channel 6 (Mus musculus) (UniProt Q61143); assay: TRPC6 blockade by TRPC4 inhibitor hits – cell-based, HEK293, membrane potential dye, duplicate, selectivity assay for TRPC4 inhibitor project, confirmation (AID 434948;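 active means active in primary screen and both duplicates, each dropping signal beyond three positive-control SD with fluorescence still positive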); details: HEK293 TRPC6, membrane potential dye fluorescence, at 10 µM, stimulated with maximal-effect acetylcholine; stronger effect = higher value
[10] = target: Short transient receptor potential channel 6 (Mus musculus) (UniProt Q61143); assay: TRPC6 opening by TRPC4 activator hits – cell-based, HEK293, membrane potential dye, duplicate, selectivity assay for TRPC4 activator project, confirmation (AID 434950;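 active means membrane potential signal rise above negative control mean plus 3 SD in both duplicates, also active in the earlier TRPC4 screen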); details: HEK293 TRPC6, membrane potential fluorescence, at 10 µM; activation: stronger effect = higher value; outcome: activation
[11] = target: Short transient receptor potential channel 6 (Mus musculus) (UniProt Q61143); assay: positive modulators of mouse TRPC6 channel – HEK293 cells, membrane potential dye, duplicate, selectivity assay for TRPC4 potentiator project, confirmation (AID 434952;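 active means compound raising the membrane signal above positive-control mean plus 3 SD in both repeats, and a primary screen hit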); details: HEK293 TRPC6, membrane potential dye fluorescence, at 10 µM, maximal acetylcholine added after compound; stronger effect = higher value
[12] = target: Short transient receptor potential channel 4 (Mus musculus) (UniProt Q9QUQ5); assay: calcium flux activators in TRPC4/5HT1a cells, counter-screen for TRPC4 activator project, cell-based, second counter screen, HEK293 TRPC4/5HT1a, Fluo-4 (AID 434977;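 active means calcium signal rise above buffer-control mean plus 5 SD in both duplicates, and also a hit in the primary screen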); details: Fluo-4 calcium flux, at 10 µM; stronger effect = higher value
[13] = serotonin-gated TRPC4 signal block – cell-based, second counter screen, HEK293 TRPC4/5HT1a, Fluo-4, counter-screen for TRPC4 inhibitor project, confirmation (AID 434978;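 active means primary screen active whose calcium signal fell more than 3 SD beyond the full-serotonin control mean in both duplicate plates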;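 on outcome: serotonin given first at submaximal then at maximal dose after compound preincubation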); details: Fluo-4 calcium flux, at 10 µM, serotonin added to trigger calcium flux; stronger effect = higher value
[14] = test system: TRPC4 (mouse), co-expressed with 5HT1a in HEK293; assay: enhancement of serotonin-evoked TRPC4 response – cell-based, second counter screen, HEK293 TRPC4/5HT1a, Fluo-4, counter-screen for TRPC4 potentiator project, confirmation (AID 434979;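 active means signal rise over 3 SD above mean of control wells given weak agonist, in both repeats and first screen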); details: Fluo-4 calcium flux, at 10 µM, serotonin added at its EC20 dose; stronger effect = higher value
[15] = nonspecific calcium rise without TRPC4 – cell-based, HEK293 mu-opioid receptor line, counter-screen for TRPC4 activator project, confirmation (AID 449723;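 active means hit in primary screen, with calcium signal over 5 SD above buffer well mean in both duplicates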;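 further: counter screen cells carry the mu-opioid receptor alone and lack TRPC4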); details: HEK293 mu-opioid cells, Fluo-4 calcium fluorescence, at 10 µM; stronger effect = higher value
[16] = nonspecific potentiation of DAMGO calcium response – cell-based, HEK293 mu-opioid receptor line, counter-screen for TRPC4 allosteric potentiator project, confirmation (AID 449724;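 active means calcium signal rise more than 3 SD above the low-dose agonist control mean, in both duplicate plates and the primary screen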); details: HEK293 mu-opioid receptor cells, Fluo-4 calcium flux, at 10 µM, compound added before EC20 DAMGO stimulus; stronger effect = higher value

Sequence of Short transient receptor potential channel 4 (Mus musculus) (Q9QUQ5 whole entry, looked up): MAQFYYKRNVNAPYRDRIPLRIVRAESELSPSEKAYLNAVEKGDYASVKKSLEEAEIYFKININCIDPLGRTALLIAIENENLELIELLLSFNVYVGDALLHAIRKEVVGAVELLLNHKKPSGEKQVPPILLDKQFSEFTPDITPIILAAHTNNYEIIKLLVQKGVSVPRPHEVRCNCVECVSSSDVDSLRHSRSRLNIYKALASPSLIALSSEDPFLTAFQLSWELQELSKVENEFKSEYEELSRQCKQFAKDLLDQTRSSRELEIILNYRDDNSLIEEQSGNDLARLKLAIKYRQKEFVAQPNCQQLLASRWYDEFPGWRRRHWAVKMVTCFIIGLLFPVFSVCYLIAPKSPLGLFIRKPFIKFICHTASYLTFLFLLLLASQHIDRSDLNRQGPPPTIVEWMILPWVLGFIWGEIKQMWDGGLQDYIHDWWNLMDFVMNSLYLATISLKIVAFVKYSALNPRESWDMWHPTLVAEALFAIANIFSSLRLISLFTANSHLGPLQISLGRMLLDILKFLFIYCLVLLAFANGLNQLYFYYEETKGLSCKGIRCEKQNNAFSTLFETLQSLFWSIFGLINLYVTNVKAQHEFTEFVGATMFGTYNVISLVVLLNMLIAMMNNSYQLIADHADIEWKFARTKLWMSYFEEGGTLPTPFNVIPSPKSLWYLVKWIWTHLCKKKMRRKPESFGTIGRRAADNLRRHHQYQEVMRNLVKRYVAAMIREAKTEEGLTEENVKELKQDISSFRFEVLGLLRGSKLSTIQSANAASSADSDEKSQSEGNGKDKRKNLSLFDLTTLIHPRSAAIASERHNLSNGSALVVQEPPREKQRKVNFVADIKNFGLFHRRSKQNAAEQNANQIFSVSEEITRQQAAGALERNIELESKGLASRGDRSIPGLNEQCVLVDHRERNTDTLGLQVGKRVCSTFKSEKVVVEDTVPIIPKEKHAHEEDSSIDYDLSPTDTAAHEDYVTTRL
Sequence of Short transient receptor potential channel 6 (Mus musculus) (Q61143 whole entry, looked up): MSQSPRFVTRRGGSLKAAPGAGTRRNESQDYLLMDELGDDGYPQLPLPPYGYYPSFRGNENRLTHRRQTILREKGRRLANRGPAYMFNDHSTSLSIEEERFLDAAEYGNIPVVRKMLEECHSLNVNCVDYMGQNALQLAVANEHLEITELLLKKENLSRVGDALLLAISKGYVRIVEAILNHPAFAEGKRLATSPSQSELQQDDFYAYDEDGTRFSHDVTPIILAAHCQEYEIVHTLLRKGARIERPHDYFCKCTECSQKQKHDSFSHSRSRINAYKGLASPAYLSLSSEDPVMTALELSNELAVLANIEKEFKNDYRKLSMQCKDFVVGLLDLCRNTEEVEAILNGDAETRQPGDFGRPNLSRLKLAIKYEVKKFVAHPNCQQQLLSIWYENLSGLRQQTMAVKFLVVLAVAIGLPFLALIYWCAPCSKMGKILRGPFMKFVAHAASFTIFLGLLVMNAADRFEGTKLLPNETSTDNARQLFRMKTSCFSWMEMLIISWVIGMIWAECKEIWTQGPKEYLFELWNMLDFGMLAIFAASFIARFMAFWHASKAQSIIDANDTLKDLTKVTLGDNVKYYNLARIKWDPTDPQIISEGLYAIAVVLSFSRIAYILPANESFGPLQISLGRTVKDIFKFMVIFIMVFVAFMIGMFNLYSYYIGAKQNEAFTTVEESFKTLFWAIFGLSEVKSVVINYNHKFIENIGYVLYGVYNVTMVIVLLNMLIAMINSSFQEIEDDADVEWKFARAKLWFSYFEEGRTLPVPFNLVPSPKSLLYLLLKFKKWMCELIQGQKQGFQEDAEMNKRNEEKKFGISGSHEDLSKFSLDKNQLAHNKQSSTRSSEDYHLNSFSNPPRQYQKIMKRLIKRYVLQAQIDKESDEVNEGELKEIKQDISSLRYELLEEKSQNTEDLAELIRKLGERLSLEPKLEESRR

| SMILES | outcome [1] | outcome [2] | outcome [3] | outcome [4] | inhibition [5] | inhibition [6] | outcome [7] | outcome [8] | outcome [9] | outcome [10] | outcome [11] | outcome [12] | inhibition [13] | outcome [14] | outcome [15] | outcome [16] | outcome [6] | inhibition [9] | outcome [13] |
| --- | --- | --- | --- | --- | --- | --- | --- | --- | --- | --- | --- | --- | --- | --- | --- | --- | --- | --- | --- |
| Cc1cc(Nc2ccccc2)nc2cc(O)ccc12 | inactive | inactive | inactive | inactive | 93% (active) | 52% (active) | inactive | inactive | inactive | inactive | inactive | inactive | 14.4% (active) | inactive | inactive | inactive |  |  |  |
| c1ccc(-c2ccccc2OCCOCCN2CCCCC2)cc1 | inactive | inactive | inactive | inactive | 94% (active) | 44% (active) | inactive | inactive | inactive | inactive | inactive | inactive | 33.7% (active) | inactive | inactive | inactive |  |  |  |
| OC1(c2cccs2)CN(c2ccc(Cl)cc2)C2=[N+]1CCCC2 (centres undefined) | inactive | inactive | inactive | inactive | 72% (active) |  | inactive | inactive | inactive | inactive | inactive | inactive | 35.1% (active) | inactive | inactive | inactive | inactive |  |  |
| Cc1nn(C(=O)CNS(=O)(=O)c2ccccc2)c(C)c1Sc1ccc(Cl)cc1 | inactive | inactive | inactive | inactive | 89% (active) | 62% (active) | inactive | inactive |  | inactive | inactive | inactive | 11.3% (active) | inactive | inactive | inactive |  | 52.5% (active) |  |
| CN(C)C(CNC(=O)c1cccc(C(F)(F)F)c1)c1ccco1 (centres undefined) | inactive | inactive | inactive | inactive | 67% (active) | 69% (active) | inactive | inactive | inactive | inactive | inactive | inactive |  | inactive | inactive | inactive |  |  | inactive |
| Cc1ccc2c(c1)N(C(=O)CCC(=O)Nc1ccccc1Br)CC(C)O2 (centres undefined) | inactive | inactive | inactive | inactive | 90% (active) | 46% (active) | inactive | inactive | inactive | inactive | inactive | inactive | 31.8% (active) | inactive | inactive | inactive |  |  |  |
| Cc1cc2[nH]c3ccccc3c2c(C)n1 | inactive | inactive | inactive | inactive | 87% (active) |  | inactive | inactive |  | inactive | inactive | inactive | 20.3% (active) | inactive | inactive | inactive | inactive | 41.5% (active) |  |
| c1csc(-c2nc(NCC3CCCO3)c3ccccc3n2)c1 (centres undefined) | inactive | inactive | inactive | inactive | 79% (active) |  | inactive | inactive | inactive | inactive | inactive | inactive | 28% (active) | inactive | inactive | inactive | inactive |  |  |
| COc1ccccc1N1CCc2c(C)nc3c(OC)cccc3c21 | inactive | inactive | inactive | inactive | 92% (active) | 44% (active) | inactive | inactive |  | inactive | inactive | inactive | 16.3% (active) | inactive | inactive | inactive |  | 29% (active) |  |
